Reference: PubChem BioAssay (NCATS)
Results filed as inconclusive are left out. For some assays here: Potency and affinity values are given separately. Calls of active or inactive are those of the source. Unless noted, no rule for the calls is given here.

Columns and labels:
[1] = Ebola virus entry assay, green fluorescence channel
[2] = Ebola virus entry assay, blue channel fluorescence
[3] = Ebola virus entry assay, ratio channel
[4] = Ebola virus entry assay, green channel fluorescence
[5] = Ebola virus entry assay, reporter ratio channel; Channel type: primary
[6] = Ebola virus entry assay, blue channel (ratio component)
[7] = qHTS assay for measurement of the activity of small molecule inhibitors on Zika virus induced Caspase-3 activity in human iPSC derived neural progenitor cells (hNPCs) (AID 1224857; active = well fitted inhibition curve with a large enough effect; also: % of control where 0% means no effect; nearly all actives have a fitted effect of over 65% in size); settings: hNPCs ZIKV-induced caspase-3/7, Caspase-Glo luminescence, 6 h; series mostly up to 45.7 µM
Procedure, shortened: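 In medium with heparin 2 ug/ml and cyclopamine 2 uM, hNPCs (350 cells/well) received compound for one hour and then Zika virus at 2 FFU/cell; caspase activity was measured by Caspase-Glo 3/7 luminescence 6 h post-infection.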

[8] = qHTS assay for measurement of the activity of small molecule inhibitors on Zika virus induced Caspase-3 activity in human astrocytoma cells (AID 1224859; active = well fitted inhibition curve with a large enough effect;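 also: plate controls were ZIKV-infected untreated cells for no effect and uninfected cells for full effect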); settings: SNB-19 ZIKV-induced caspase-3/7, luminescence, 6 h; series mostly up to 45.7 µM
Procedure, shortened: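 A cell-based luminescent caspase-3/7 assay used SNB-19 cells infected with ZIKV (2 FFU/cell) for 6 h following 1 h compound pretreatment.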
For efficacy in this document: 0% is about no effect.

CN(C)C(=O)Nc1ccc(Cl)c(Cl)c1
inactive: efficacy [1] 15.7% | outcome [2] | outcome [3] | outcome [4] | outcome [5] | outcome [6]

CCN[C@H]1C[C@H](C)S(=O)(=O)c2sc(S(N)(=O)=O)cc21
inactive: efficacy [1] 10.6% | outcome [2] | outcome [3] | outcome [4] | outcome [5] | outcome [6]

CN(C)CCc1c[nH]c2ccc(O)cc12
inactive: efficacy [1] -13.8% | outcome [2] | outcome [3] | outcome [4] | outcome [5] | outcome [6] | Potency [7] | outcome [8]

CN(C(=O)c1c(O)c2ccccc2n(C)c1=O)c1ccccc1
inactive: efficacy [1] -16% | outcome [2] | outcome [3] | outcome [4] | outcome [5] | outcome [6]

COc1cc(C(=S)N2CCOCC2)ccc1O
inactive: efficacy [1] -16.3% | outcome [2] | outcome [3] | outcome [4] | outcome [5] | outcome [6]

O=C(O)CCCCCCNC1c2ccccc2CCc2ccccc21
inactive: efficacy [1] 26.2% | outcome [2] | outcome [3] | outcome [4] | outcome [5] | outcome [6] | Potency [7] | outcome [8]

CNC(C)Cc1ccccc1OC (stereo not given)
inactive: efficacy [1] -13.2% | outcome [2] | outcome [3] | outcome [4] | outcome [5] | outcome [6] | Potency [7] | outcome [8]

CN(C)C(=O)Oc1cc(OC(=O)N(C)C)cc(C(O)CNC(C)(C)C)c1 (stereo not given)
inactive: efficacy [1] 18.9% | outcome [2] | outcome [3] | outcome [4] | outcome [5] | outcome [6] | outcome [8]

CCO[C@H]1O[C@@H]2OC3(C)CC[C@H]4[C@H](C)CC[C@@H]([C@H]1C)[C@@]24OO3
inactive: efficacy [1] 19.2% | outcome [2] | outcome [3] | outcome [4] | outcome [5] | outcome [6] | Potency [7] | outcome [8]

CNC(=O)Oc1cccc2ccccc12
inactive: efficacy [1] 18.8% | outcome [2] | outcome [3] | outcome [4] | outcome [5] | outcome [6] | Potency [7] | outcome [8]

c1cc2c(c(N3CCNCC3)c1)OCCO2
inactive: efficacy [1] 11.5% | outcome [2] | outcome [3] | outcome [4] | outcome [5] | outcome [6] | outcome [8]

O=C(CCCCl)c1ccc(F)cc1
inactive: efficacy [1] 36.2% | outcome [2] | outcome [3] | outcome [4] | outcome [5] | outcome [6] | Potency [7] | outcome [8]

Oc1c(Br)cc(Br)cc1Br
inactive: efficacy [1] -9.36% | outcome [2] | outcome [3] | outcome [4] | outcome [5] | outcome [6] | Potency [7] | outcome [8]

CC(CC(C(N)=O)(c1ccccc1)c1ccccc1)N(C)C (stereo not given)
inactive: efficacy [1] 13% | outcome [2] | outcome [3] | outcome [4] | outcome [5] | outcome [6] | outcome [8]

CCNc1nc(Cl)nc(NCC)n1
inactive: efficacy [1] 16.6% | outcome [2] | outcome [3] | outcome [4] | outcome [5] | outcome [6] | Potency [7] | outcome [8]

C1CN2CCC1CC2
inactive: efficacy [1] -16% | outcome [2] | outcome [3] | outcome [4] | outcome [5] | outcome [6] | Potency [7] | outcome [8]

CCOC(=O)NC(C)(C)Cc1ccc(Cl)cc1
inactive: efficacy [1] -26.2% | outcome [2] | outcome [3] | outcome [4] | outcome [5] | outcome [6] | Potency [7] | outcome [8]

CC1=C2[C@H]3OC(=O)[C@@H](C)[C@@H]3CC[C@@]2(C)C=CC1=O
inactive: efficacy [1] 18.3% | outcome [2] | outcome [3] | outcome [4] | outcome [5] | outcome [6] | outcome [8]

CC(C)=C[C@@H]1[C@@H](C(=O)OCc2coc(Cc3ccccc3)c2)C1(C)C
inactive: efficacy [1] 20% | outcome [2] | outcome [3] | outcome [4] | outcome [5] | outcome [6] | Potency [7] | outcome [8]

CC(Cc1ccc2c(c1)OCO2)NO (stereo not given)
inactive: efficacy [1] -23.6% | outcome [2] | outcome [3] | outcome [4] | outcome [5] | outcome [6] | outcome [8]

CNC(C)Cc1ccc2c(c1)OCO2 (stereo not given)
inactive: efficacy [1] -15.1% | outcome [2] | outcome [3] | outcome [4] | outcome [5] | outcome [6] | outcome [8]

CCOC(=O)C(c1c(O)c2ccccc2oc1=O)c1c(O)c2ccccc2oc1=O
inactive: efficacy [1] 18.5% | outcome [2] | outcome [3] | outcome [4] | outcome [5] | outcome [6] | Potency [7] | outcome [8]

COP(=O)(OC)OC=C(Cl)Cl
inactive: efficacy [1] 29.4% | outcome [2] | outcome [3] | outcome [4] | outcome [5] | outcome [6] | outcome [8]

CCC1(c2ccccc2)CCC(=O)NC1=O (stereo not given)
inactive: efficacy [1] 11% | outcome [2] | outcome [3] | outcome [4] | outcome [5] | outcome [6] | Potency [7] | outcome [8]

ClCCCN1CCN(c2cccc(Cl)c2)CC1
inactive: efficacy [1] 26.2% | outcome [2] | outcome [3] | outcome [4] | outcome [5] | outcome [6] | Potency [7] | outcome [8]
